Measured values from PubChem BioAssay AID652042 (Broad Institute, 2013).
The whole screen tested about 1,100 compounds, of which about 350 (32%) were called active. These entries were drawn from the full list. Measured potencies and affinities stand elsewhere. Unmarked numbers belong to inactive results. No rule for the calls is given here.

Assay: viability loss in CEM21 cells – cell-based, CellTiter-Glo luminescence, cherry-picked, cytotoxicity control for viral fusion inhibitor project, dose response (AID 652042)
Conditions: CellTiter-Glo ATP luminescence, 24 h; series mostly up to 35 µM

| SMILES | activity change, negative = cytotoxicity |
| --- | --- |
| O=C(CCC(=O)N1CCN(S(=O)(=O)c2ccc3ccccc3c2)CC1)Nc1cc(Cl)cc(Cl)c1 | inactive |
| CCN1CCN(S(=O)(=O)c2ccc(Cl)c(C(=O)Nc3ccccc3N3CCCC3)c2)CC1 | inactive |
| CCCCCCc1nc2ccccc2c(=O)n1NC(=O)c1c(O)c2c(n(CC(C)C)c1=O)CCCC2 | inactive |
| CC[C@@]12C(=O)N(c3cccc(Br)c3)C(=O)N1[C@H](c1ccc(OC)cc1)[C@@H]1C(=O)N(C(C)(C)C)C(=O)[C@@H]12 | inactive |
| CN(Cc1ccc(Cl)cc1Cl)C(=O)c1cccc(S(=O)(=O)N2CCN(c3ccccc3)CC2)c1 | inactive |
| Cc1ccc(C)c(-n2cc(CNCCCn3cccn3)c(-c3ccccc3)n2)c1 | inactive |
| O=C1NCCN(Cc2cccc(Oc3ccccc3)c2)C1CC(=O)N1CCCCC1 (centres undefined) | inactive |
| Cc1cc(Cl)c(S(=O)(=O)N2CCCC2)cc1OCC(=O)NC1CCCCC1 | inactive |
| Cc1cc(Cl)c(S(=O)(=O)N2CCSCC2)cc1OCC(=O)NC1CCCCC1 | inactive |
| CN(C)CCn1c(=O)n(-c2cccc(Cl)c2)c(=O)c2c3c(sc21)CCCCC3 | inactive |
| CCC(C)NS(=O)(=O)c1ccc(S(=O)(=O)N2CCCC3(CCCCC3)C2)cc1 (centres undefined) | inactive |
| O=C(COC(=O)c1ncc(Cl)c(Cl)c1Cl)NCc1cccs1 | inactive |
| Cc1nc2ccccc2c2c1CC(C(C)(Cl)Br)O2 (centres undefined) | inactive |
| COc1cc2oc(=O)cc(-c3ccc(-c4ccc(CO)cc4)cc3)c2c(OC)c1OC | inactive |
| COc1ccccc1N/C(N)=N/c1nc(CSc2ccc(C)cc2)cc(=O)[nH]1 | inactive |
| C=CCN=C1NN=C(c2cc(C)n(CCOC)c2C)CS1 | inactive |
| CN1C(=O)c2cc(NS(=O)(=O)c3ccccc3F)ccc2OC[C@@H]2O[C@H](CC(=O)NC3Cc4ccccc4C3)CC[C@@H]21 | inactive |
| Cn1c(C(=O)NCCCN2CCN(c3ccccc3F)CC2)cc2c(=O)[nH]c3ccccc3c21 | inactive |
| Cc1cccc(/C=N\Nc2cn[nH]c(=O)c2Cl)c1 | inactive |
| COC(=O)[C@]1(C)N[C@H](CN(C)C(=O)Nc2ccc(Cl)cc2)[C@@H]2C(=O)N(Cc3ccccc3)C(=O)[C@@H]21 | inactive |
| COc1ccc2[nH]c(=O)c(CN(Cc3cccs3)Cc3nnnn3Cc3ccccc3)cc2c1 | inactive |
| COCCn1nnnc1CN(CCc1ccccc1)Cc1cc2cc(OC)ccc2[nH]c1=O | inactive |
| Cc1cc(NC(=O)CCC(=O)N(C2CC2)C2(C(=O)NC3CCCC3)CCC(C)CC2)no1 (centres undefined) | inactive |
| CCOC(=O)CN1CCCc2nc(C)c(C)cc21 | inactive |

| SMILES | activity change, negative = cytotoxicity |
| --- | --- |
| Cn1c(SCc2nc(-c3ccc(Cl)cc3)no2)nnc1-c1cccs1 | inactive |
| CCNc1ncnc2c1cnn2C1CCCO1 (centres undefined) | inactive |
| COc1cc(OC)cc(C(=O)N[C@H](C(=O)NCCc2c[nH]c3ccccc23)C(C)C)c1 | inactive |
| COc1cc(CNCc2ccc(OC)c3ccccc23)cc(OC)c1OC | inactive |
| N#Cc1c(NCc2ccccc2)ccnc1NCc1cccnc1 | inactive |
| Cc1nc2ccccc2nc(C)c1=NOCc1cccc(Cl)c1 | inactive |
| Cc1ccc(C(=O)Nc2cnc3ccccc3c2)cc1 | inactive |
| COc1ccc(-c2nn(C)c(=O)c3ccccc23)cc1NC(=O)Cn1nc(C)c2ccccc2c1=O | inactive |
| COc1ccc(-c2c(C)nn3c(C(F)(F)F)cc(C)nc23)cc1 | inactive |
| C=CCNc1nc2c(c(=O)n(C)c(=O)n2C)n1CCCCCC | inactive |
| O=C(CNC(=O)c1cccc(-n2cccc2)c1)Nc1ccccc1Br | inactive |
| CC[C@@]12C(=O)N(c3ccc(OC)cc3)C(=O)N1[C@H](c1ccc(Cl)cc1)[C@@H]1C(=O)N(C3CCCCC3)C(=O)[C@@H]12 | inactive |
| Cn1c(-c2ccc(Cl)cc2)ccc(C#N)c1=O | inactive |
| O=S(=O)(NC1CC1)c1ccc(S(=O)(=O)N2CCCc3ccccc32)cc1 | inactive |
| Cc1ccc(OCCCCNC(C)c2ccccc2)c(C)c1 (centres undefined) | 1.82% [at 8 µM] |
| CC(C)OP(=O)(Nc1cccc2ccccc12)OC(C)C | inactive |
| O=C(c1ccccc1F)N1CCN(Cc2cccc(Cl)c2)CC1 | inactive |
| COc1ccccc1CN(C)C(=O)CN1CCN(C(=O)c2cccs2)CC1 | inactive |
| O=C(CCCC(=O)N(c1ccc2c(c1)OCCO2)C(C(=O)NC1CCCCC1)c1ccc(F)cc1)Nc1ccccn1 (centres undefined) | inactive |
| Nc1ccn(C2OC(COC(=O)C34CC5CC(CC(C5)C3)C4)C(O)C2O)c(=O)n1 (centres undefined) | inactive |
| Nc1ccn([C@@H]2O[C@H](C(=O)NCc3ccc4c(c3)OCO4)[C@@H](O)[C@H]2O)c(=O)n1 | inactive |
| C[C@@]12CC(=O)NC1N(C(=O)c1cccc(C(F)(F)F)c1)C(c1ccccc1O)C2 (some centres undefined) | inactive |
| COc1ccc(NS(=O)(=O)c2cccc(C(=O)NNC(=O)CNC(=O)c3ccc(C)cc3)c2)cc1 | inactive |
| COc1ccc(CC(=O)Nc2cccc(S(=O)(=O)N3CCCCCC3)c2)cc1OC | inactive |

| SMILES | activity change, negative = cytotoxicity |
| --- | --- |
| CC1CCCC(C)N1CCCNC(=O)c1nn(C)c2c1CSc1ccccc1-2 (centres undefined) | inactive |
| Cc1cc(N2CCN(c3nc4ccccc4s3)CC2)n2ncnc2n1 | inactive |
| Cc1cccc(C)c1NC(=O)CCCSc1nnc(-c2ccc(Cl)cc2)n1-c1ccccc1 | inactive |
| O=C(NCc1ccco1)c1ccc(Cn2c(=O)c3ccccc3n(Cc3cccc(Cl)c3)c2=O)cc1 | inactive |
| Cc1cc(C(=O)N2CCC(C(=O)O)CC2)c(C(F)(F)F)o1 | inactive |
| COc1ccc(-c2cn[nH]c2N)c(OC)c1 | inactive |
| Cc1cc(Nc2cccc(C(F)(F)F)c2)cc(=O)n1-c1cccc(C(F)(F)F)c1 | inactive |
| O=C(Nc1cccc(C(F)(F)F)c1)c1ccc(Cn2cc(Br)cn2)o1 | inactive |
| CCN(C1CCCCC1)S(=O)(=O)c1ccc(S(=O)(=O)N(CC(=O)Nc2ccccc2)C2CC2)cc1 | inactive |
| O=C(Nc1ccc(Cl)cc1)Nc1cccc(C(=O)O)c1 | inactive |
| CCN(C[C@H]1N[C@@](CC)(C(=O)OC)[C@H]2C(=O)N(Cc3ccccc3)C(=O)[C@@H]12)S(=O)(=O)c1ccc(C(F)(F)F)cc1 | inactive |
| CCN(CC)S(=O)(=O)c1cccc(S(=O)(=O)c2cccc(S(=O)(=O)N(CC)CC)c2)c1 | inactive |
| CCCCS(=O)(=O)N1CCN(C(=O)C(=O)c2cccc(C(F)(F)F)c2)CC1 | inactive |
| O=C(NC1CCCCC1)C(c1ccc(Cl)cc1)N(C(=O)c1cnccn1)c1ccc2c(c1)OCO2 (centres undefined) | inactive |
| COc1ccc(N2CCn3c2nc2c3c(=O)n(CCCc3ccccc3)c(=O)n2C)c(OC)c1 | inactive |
| CCN1C(=O)[C@H]2[C@@H](c3ccc(C(F)(F)F)cc3)N[C@]3(CCCN(Cc4ccccc4)C3=O)[C@H]2C1=O | inactive |
| CCC(C(=O)c1ccccc1)N(C(=O)c1ccccc1Cl)N1C(=O)C2C3C=CC(C3)C2C1=O (centres undefined) | inactive |
| CC[C@@]1(C(=O)OC)N[C@H](CN(C)S(=O)(=O)c2ccc(-c3ccccc3)cc2)[C@@H]2C(=O)N(Cc3ccccc3)C(=O)[C@@H]21 | inactive |
| O=C(Cc1ccc(Cl)cc1Cl)Nc1ccncc1 | inactive |
| CCN(C[C@H]1N[C@@](CC)(C(=O)OC)[C@H]2C(=O)N(Cc3ccccc3)C(=O)[C@@H]12)C(=O)Nc1ccc(Cl)cc1 | inactive |
| CCN(CC)C(=O)c1ncn2c1C(=O)NC[C@@H]2C | inactive |
| CCc1ccc2[nH]c(=O)c(C(c3nnnn3Cc3ccc(OC)cc3)N3CCOCC3)cc2c1 (centres undefined) | inactive |
| Cc1ccc(C(=O)Nc2cccc(C(=O)O)c2)cc1 | inactive |
| CCc1nnc(NC(=O)[C@@H](NC(=O)c2cccc(S(=O)(=O)N(CC)CC)c2)C(C)C)s1 | inactive |

| SMILES | activity change, negative = cytotoxicity |
| --- | --- |
| COc1ccc(C2N(S(=O)(=O)c3ccc(C)cc3)CCN2S(=O)(=O)c2ccc(C)cc2)cc1 | inactive |
| Cc1ccccc1S(=O)(=O)N1C[C@H]2[C@H]3C(=O)N(C4CCCCC4)C(=O)[C@H]3CC(=O)[C@H]2[C@@H]1c1ccc(Cl)cc1 | inactive |
| O=C(NCc1cccnc1)c1c[nH]c2cc3c(cc2c1=O)OCCO3 | inactive |
| CC[C@@]1(C(=O)OC)N[C@H](CN(C)C(=O)c2ccc(C(C)(C)C)cc2)[C@@H]2C(=O)N(Cc3ccccc3)C(=O)[C@@H]21 | inactive |
| N#Cc1ccc(CSc2nnc(COc3ccccc3)n2-c2ccccc2)cc1 | inactive |
| Cc1cc(C(=O)CN2C(=O)c3ccccc3S2(=O)=O)c(C)n1C(C)C | inactive |
| O=C(Nc1ccc(S(=O)(=O)N2CCN(Cc3ccccc3)CC2)cc1)c1cnccn1 | inactive |
| O=C(Nc1nc(-c2ccc3c(c2)OCO3)cs1)c1ccncc1 | inactive |
| Cc1ccc2c(CN3CCN(S(=O)(=O)c4ccc5c(c4)OCCO5)CC3)cc(=O)oc2c1C | inactive |
| Cc1ccc(N2C(=O)CC(c3ccsc3)C3=C2CC(C)(C)CC3=O)cc1 (centres undefined) | inactive |
| CCN(CC)c1ncnc2ccc(Br)cc12 | inactive |
| O=C(N/N=C/c1sc(N2CCOCC2)nc1-c1ccccc1)c1cccc(S(=O)(=O)N2CCOCC2)c1 | inactive |
| O=S(=O)(Nc1nc2ccccc2nc1Nc1cccc(S(=O)(=O)N2CCCCC2)c1)c1ccccc1 | inactive |
| CC(=O)OC1c2ccccc2C(=O)N1c1ccccc1C (centres undefined) | inactive |
| O=C1COc2ccc(-c3csc(=Nc4ccc(OC(F)F)cc4)n3CC3CCCO3)cc2N1 (centres undefined) | inactive |
| CC1(C(=O)NCc2cccc3ccccc23)CCN1Cc1ccc(-c2ccccc2)o1 (centres undefined) | inactive |
| COc1ccc(NC(=O)C2(C)CCN2Cc2ccccc2OC(F)F)cc1OC (centres undefined) | inactive |
| CC(=O)C1=C(C)N(Cc2ccc(Cl)cc2)C(=S)NC1c1cccc(Br)c1 (centres undefined) | inactive |
| C[C@H](CO)N1C[C@H](C)[C@H](CN(C)S(=O)(=O)c2cccs2)Oc2ccc(NC(=O)C3CCCCC3)cc2CC1=O | inactive |
| CCCC#Cc1ccc2c(c1)O[C@@H](CN(C)S(=O)(=O)c1cccc(F)c1)[C@@H](C)CN([C@@H](C)CO)S2(=O)=O | inactive |
| C[C@H](CO)N1C[C@H](C)[C@@H](CN(C)C(=O)NC2CCCCC2)Oc2c(cccc2N(C)C)C1=O | inactive |
| CCCC#Cc1ccc2c(c1)O[C@@H](CN(C)S(=O)(=O)c1cccc(F)c1)[C@@H](C)CN([C@H](C)CO)S2(=O)=O | inactive |
